Screening data (PubChem)
Rows were chosen to be rich in hits. Some 19% of all compounds tested hit in one or more screens of this group.
IL1B secr inh – qHTS for Inhibitors of Inflammasome Signaling: IL-1-beta AlphaLISA Primary Screen; THP-1 LPS/ATP IL-1B secretion, AlphaLISA, 16 h; active compounds read low; activity change, % at 57.5 µM; 360,000 tested, 4.7% active; AID 743279, 2014; in the data active = activity change below about -50%; inconclusive = mostly about -30% to -49%
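THP-1 cells pretreated 1 hr with compounds (up to 57.5 uM final), then stimulated with LPS (250 ng/mL final) plus ATP (1.25 mM final); secreted IL-1B measured by AlphaLISA after 16 hr, decreased signal indicating inhibition.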
TDP1 cell CPT – qHTS for Inhibitors of human tyrosyl-DNA phosphodiesterase 1 (TDP1): qHTS in cells in presence of CPT | chicken DT40 Tdp1-/-;hTDP1 cells + 20 nM CPT, ATP luminescence, 48 h | Potency, µM (titrated, usually from 46.2 µM), for inactives: at the highest dose activity change, negative = growth inhibition, hits mostly inhibitors | 420,000 tested, 12% active | AID 686979, 2013; also: potency is read from the fitted curve at half-maximal effect; nearly all actives have a fitted effect of over 55% in size
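Cell growth measured by CellTiter-Glo luminescence after a minimum 48 h, 37 C compound exposure with 20 nM CPT in Tdp1-knockout DT40 cells stably expressing hTDP1, seeded 400/well; qHTS titration format.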
HT1080 IDH1KD tx – qHTS for induction of synthetic lethality in tumor cells producing 2HG: qHTS for the HT-1080-IDH1KD cell line; Potency, µM (series often up to 46.1 µM), without a hit: at the top dose activity, negative = toxicity, usual class: cytotoxic; HT-1080 IDH1 knockdown viability, ATP luminescence, 48 h; AID 686971, 2013; 360,000 tested, 2% active;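 also: potency is read from the fitted curve at half-maximal effect; 0% = DMSO wells and -100% = cell-free medium wells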
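In this qHTS, HT-1080 cells depleted of IDH1 are exposed for 48 h at 37 °C to compound titrations. Toxicity is scored from CellTiter-Glo luminescence, with DMSO as full viability and medium alone as none.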
HT1080NT lethal – qHTS for induction of synthetic lethality in tumor cells producing 2HG: qHTS for the HT-1080-NT fibrosarcoma cell line | AID 686970, 2013 | 360,000 tested, 1.6% active | HT-1080-NT fibrosarcoma viability, CellTiter-Glo ATP luminescence, 48 h | Potency, µM (top dose mostly 46.1 µM), inactives show at the highest dose activity, negative = less viability, hits mostly cytotoxic;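 also: NT is the 2HG producing partner of a matched IDH1 knockdown line; potency is read from the fitted curve at half-maximal effect; 0% = DMSO-treated cells and -100% = media-only wells without cells; nearly all actives have a fitted effect of over 55% in size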
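Viability by CellTiter-Glo luminescence after 48 h compound exposure at 37C of HT-1080-NT cells (750/well, RPMI, 5% FBS). % activity scaled between DMSO wells and medium-only wells, then curve-fitted and categorized by curve class.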
DT40 TDP1 no CPT – qHTS for Inhibitors of human tyrosyl-DNA phosphodiesterase 1 (TDP1): qHTS in cells in absence of CPT; DT40 Tdp1-/- hTDP1 cells, no CPT, ATP luminescence, 48 h; Potency, µM (series often up to 46.2 µM), without a hit: top-dose activity change, negative = growth inhibition, hits mostly inhibitors; 420,000 tested, 15% active; also: potency is read from the fitted curve at half-maximal effect; nearly all actives have a fitted effect of over 55% in size
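A cellular qHTS used chicken DT40 cells lacking endogenous Tdp1 but carrying stably transfected human TDP1. Compounds were applied without camptothecin, and cell growth kinetics were judged by ATP-dependent luminescence after ≥48 hr.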
* hit, by the source's call. Unless noted, calls follow the shape of the dose curve; as a rule, active = well fitted curve in the direction sought with a large enough effect; inconclusive = small, poorly fitted or top-dose-only effect, or another doubt; inactive = no such curve, though single readings can be large; an effect the other way counts as inactive or inconclusive. Unless noted, % is scaled to controls: 0 for no effect and ±100 for the full control effect.

`Cc1ccc(-c2nc(NC(=O)CSc3cc(C)c4ccccc4n3)ns2)cc1` gave IL1B secr inh 51, TDP1 cell CPT 13µM*, HT1080 IDH1KD tx 14%, HT1080NT lethal 3% and DT40 TDP1 no CPT 16µM*.
Screening CC(C)(C)OC(=O)N1CCC(c2c(C(=O)O)cnn2-c2ccccc2Cl)CC1 returned IL1B secr inh 17, TDP1 cell CPT -10%, HT1080 IDH1KD tx 1%, HT1080NT lethal 12% and DT40 TDP1 no CPT -11%.
`Cc1cc2c3c([nH]c2cc1S(=O)(=O)N1CCC2(CC1)OCCO2)CCCC3=O` gave IL1B secr inh 10, TDP1 cell CPT inconclusive, HT1080 IDH1KD tx -15%, HT1080NT lethal -23% and DT40 TDP1 no CPT inconclusive.
For CC(=O)Oc1ccc(-c2cccc(C(=O)OCC(=O)Nc3ccccc3Oc3ccccc3)c2)cc1 the results were IL1B secr inh 16, TDP1 cell CPT -27%, HT1080 IDH1KD tx inconclusive, HT1080NT lethal inconclusive and DT40 TDP1 no CPT 18µM*.
COc1ccc(CCC(=O)OCC(=O)N(CC(C)C)c2c(N)n(Cc3ccccc3)c(=O)[nH]c2=O)cc1 was read as IL1B secr inh -5, TDP1 cell CPT -1%, HT1080 IDH1KD tx 8%, HT1080NT lethal 6% and DT40 TDP1 no CPT 1%.
CCC1CN(S(=O)(=O)c2cc(-c3onc(C)c3C)ccc2C)c2cc(Cl)ccc2O1 (configuration not stated) was read as TDP1 cell CPT 15µM* and DT40 TDP1 no CPT 15µM*.
For Cc1ccc(NC(=S)Nc2ccccn2)c(C)c1 the results were IL1B secr inh -11, TDP1 cell CPT 3.7µM*, HT1080 IDH1KD tx -9%, HT1080NT lethal inconclusive and DT40 TDP1 no CPT 5.2µM*.
For COCCCNCc1cc(C)n(-c2cc(S(=O)(=O)N3CCOCC3)ccc2N2CCCC2)c1C the results were IL1B secr inh -21, TDP1 cell CPT inconclusive, HT1080 IDH1KD tx -1%, HT1080NT lethal -1% and DT40 TDP1 no CPT inconclusive.
Cc1ccc(C(=O)N(Cc2nc(-c3ccc(C)cc3)no2)C(C)C)cc1 was read as IL1B secr inh 33, TDP1 cell CPT inconclusive, HT1080 IDH1KD tx -19%, HT1080NT lethal -28% and DT40 TDP1 no CPT 16µM*.
Cc1ccc(-n2c(C)cc(/C=C(\C#N)C(=O)Nc3ccc(C)c(C)c3)c2C)cc1 was read as TDP1 cell CPT -28% and DT40 TDP1 no CPT inconclusive.
For Cc1ccc(-c2c[n+](CC(=O)N3c4ccccc4Sc4ccccc43)c3n2CCC3)cc1 the results were IL1B secr inh -58*, TDP1 cell CPT 5.2µM*, HT1080 IDH1KD tx inconclusive, HT1080NT lethal inconclusive and DT40 TDP1 no CPT 5.2µM*.
CCOCCCNC(=O)C1(O)c2cc(Br)ccc2NC(=O)N1c1ccc(OCC)cc1 (configuration not stated) was read as IL1B secr inh 5, TDP1 cell CPT -11%, HT1080 IDH1KD tx -9%, HT1080NT lethal 1% and DT40 TDP1 no CPT -1%.
`O=[N+]([O-])c1ccc(NC2CCCC2)cc1` gave IL1B secr inh -5, TDP1 cell CPT -27%, HT1080 IDH1KD tx 8%, HT1080NT lethal 7% and DT40 TDP1 no CPT -14%.
Screening COc1ccc(S(=O)(=O)N2CCOCC2)cc1NC(=O)COC(=O)C1COc2ccccc2O1 (configuration not stated) returned IL1B secr inh inactive, TDP1 cell CPT -6%, HT1080 IDH1KD tx 1%, HT1080NT lethal 1% and DT40 TDP1 no CPT -17%.
